# Source: the supplement of paper PMC8728848
# This excerpt belongs to a sample that is enriched for the strongest signals.
# B1: Intelectin-1a (Mus musculus) (protein)
# chain: AEWSHPQFEKAEENLDTNRWGNSFFSSLPRSCKEIKQEHTKAQDGLYFLRTKNGVIYQTFCDMTTAGGGWTLVASVHENNMRGKCTVGDRWSSQQGNRADYPEGDGNWANYNTFGSAEAATSDDYKNPGYFDIQAENLGIWHVPNKSPLHNWRKSSLLRYRTFTGFLQHLGHNLFGLYKKYPVKYGEGKCWTDNGPALPVVYDFGDARKTASYYSPSGQREFTAGYVQFRVFNNERAASALCAGVRVTGCNTEHHCIGGGGFFPEGNPVQCGDFASFDWDGYGTHNGYSSSRKITEAAVLLFYR
# Columns and labels:
# Test in all cases: glycan array binding signal (z-score within array); higher = stronger binding
# Conditions in all cases: glycan notation: IUPAC condensed, linker removed
# [1] = biological target: Fuc(a1-2)Gal(b1-3)GlcNAc(b1-2)Man(a1-3)[Fuc(a1-2)Gal(b1-3)GlcNAc(b1-2)Man(a1-6)]Man(b1-4)GlcNAc(b1-4)[Fuc(a1-6)]GlcNAc
# Outline: (§1)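 Glycan array data came from 3228 arrays in the Consortium for Functional Glycomics database, and only arrays with an available protein sequence were kept. Glycan names were put into IUPAC-condensed notation, and columns mapping to the same glycan were averaged. The binding signal is a within-array Z-score, averaged across arrays of one protein sequence run at different concentrations or buffers and across linkers. A negative Z-score can be read as non-binding.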
# [2] = biological target: Fuc(a1-2)Gal(b1-3)GlcNAc(b1-3)GalNAc
# Outline: as §1
# [3] = biological target: Fuc(a1-2)Gal(b1-3)[Fuc(a1-4)]GlcNAc(b1-2)Man(a1-3)[Fuc(a1-2)Gal(b1-3)[Fuc(a1-4)]GlcNAc(b1-2)Man(a1-6)]Man(b1-4)GlcNAc(b1-4)GlcNAc
# Outline: as §1
# [4] = biological target: Fuc(a1-2)Gal(b1-4)GlcNAc(b1-2)Man
# Outline: as §1
# [5] = biological target: Fuc(a1-2)Gal(b1-4)GlcNAc(b1-2)Man(a1-3)[Fuc(a1-2)Gal(b1-4)GlcNAc(b1-2)Man(a1-6)]Man(b1-4)GlcNAc(b1-4)GlcNAc
# Outline: as §1
# [6] = biological target: Fuc(a1-2)Gal(b1-4)GlcNAc(b1-3)[Fuc(a1-2)Gal(b1-4)GlcNAc(b1-6)]GalNAc
# Outline: as §1
# [7] = biological target: Fuc(a1-2)Gal(b1-4)[Fuc(a1-3)]GlcNAc(b1-3)Gal(b1-4)[Fuc(a1-3)]GlcNAc
# Outline: as §1
# Fuc(a1-2)Gal6S(b1-4)Glc = biological target: Fuc(a1-2)Gal6S(b1-4)Glc
# Outline: as §1
# [8] = biological target: Fuc(a1-2)[Gal(a1-3)]Gal(b1-3)GlcNAc(b1-2)Man(a1-3)[Fuc(a1-2)[Gal(a1-3)]Gal(b1-3)GlcNAc(b1-2)Man(a1-6)]Man(b1-4)GlcNAc(b1-4)GlcNAc
# Outline: as §1
# [9] = biological target: Fuc(a1-2)[Gal(a1-3)]Gal(b1-3)GlcNAc(b1-2)Man(a1-3)[Fuc(a1-2)[Gal(a1-3)]Gal(b1-3)GlcNAc(b1-2)Man(a1-6)]Man(b1-4)GlcNAc(b1-4)[Fuc(a1-6)]GlcNAc
# Outline: as §1
# [10] = biological target: Fuc(a1-2)[Gal(a1-3)]Gal(b1-4)GlcNAc(b1-2)Man(a1-3)[Fuc(a1-2)[Gal(a1-3)]Gal(b1-4)GlcNAc(b1-2)Man(a1-6)]Man(b1-4)GlcNAc(b1-4)GlcNAc
# Outline: as §1
# [11] = biological target: Fuc(a1-2)[GalNAc(a1-3)]Gal
# Outline: as §1
# [12] = biological target: Fuc(a1-2)[GalNAc(a1-3)]Gal(b1-3)GlcNAc(b1-2)Man(a1-3)[Fuc(a1-2)[GalNAc(a1-3)]Gal(b1-3)GlcNAc(b1-2)Man(a1-6)]Man(b1-4)GlcNAc(b1-4)GlcNAc
# Outline: as §1
# [13] = biological target: Fuc(a1-3)[Gal(b1-4)]GlcNAc(b1-6)[Neu5Ac(a2-3)Gal(b1-3)]GalNAc
# Outline: as §1
# [14] = biological target: Fuc(a1-3)[GalNAc3S(b1-4)]GlcNAc
# Outline: as §1
# [15] = biological target: Gal(a1-3)Gal(b1-3)GlcNAc(b1-2)Man(a1-3)[Gal(a1-3)Gal(b1-3)GlcNAc(b1-2)Man(a1-6)]Man(b1-4)GlcNAc(b1-4)GlcNAc
# Outline: as §1
# [16] = biological target: Gal(a1-3)Gal(b1-3)GlcNAc(b1-3)GalNAc
# Outline: as §1
# [17] = biological target: Gal(a1-3)Gal(b1-4)[Fuc(a1-3)]GlcNAc(b1-2)Man(a1-3)[Gal(a1-3)Gal(b1-4)[Fuc(a1-3)]GlcNAc(b1-2)Man(a1-6)]Man(b1-4)GlcNAc(b1-4)GlcNAc
# Outline: as §1
# [18] = biological target: Gal(b1-3)GlcNAc(b1-3)Gal(b1-4)GlcNAc(b1-6)[Gal(b1-3)GlcNAc(b1-3)]Gal(b1-4)Glc
# Outline: as §1
# [19] = biological target: Gal(b1-3)[Neu5Ac(a2-6)]GlcNAc(b1-6)Gal(b1-4)Glc
# Outline: as §1
# Gal3S(b1-3)GlcNAc = biological target: Gal3S(b1-3)GlcNAc
# Outline: as §1
# Gal3S(b1-4)Glc = biological target: Gal3S(b1-4)Glc
# Outline: as §1
# Gal4S(b1-4)GlcNAc = biological target: Gal4S(b1-4)GlcNAc
# Outline: as §1
# Gal6S(b1-4)Glc6S = biological target: Gal6S(b1-4)Glc6S
# Outline: as §1
# [20] = biological target: GalNAc(a1-3)Fuc(a1-2)Gal(b1-4)GlcNAc(b1-3)[GalNAc(a1-3)Fuc(a1-2)Gal(b1-4)GlcNAc(b1-6)]GalNAc
# Outline: as §1
# GalNAc(b1-3)Gal = biological target: GalNAc(b1-3)Gal
# Outline: as §1
# [21] = biological target: Glc(a1-6)Glc(a1-6)Glc(a1-6)Glc
# Outline: as §1
# GlcA(b1-3)Gal = biological target: GlcA(b1-3)Gal
# Outline: as §1
# [22] = biological target: GlcNAc(a1-4)Gal(b1-4)GlcNAc(b1-3)Gal(b1-4)[Fuc(a1-3)]GlcNAc(b1-3)Gal(b1-4)[Fuc(a1-3)]GlcNAc
# Outline: as §1
# [23] = biological target: GlcNAc(b1-3)Gal(b1-3)GalNAc
# Outline: as §1
binder,measurement,setting,value
B1,glycan array binding signal (z-score),[1],-0.492
same,glycan array binding signal (z-score),[2],2.92
same,glycan array binding signal (z-score),[3],2.9
same,glycan array binding signal (z-score),[4],1.06
same,glycan array binding signal (z-score),[5],-0.329
same,glycan array binding signal (z-score),[6],-0.517
same,glycan array binding signal (z-score),[7],-1.05
same,glycan array binding signal (z-score),Fuc(a1-2)Gal6S(b1-4)Glc,1.88
same,glycan array binding signal (z-score),[8],0.954
same,glycan array binding signal (z-score),[9],3.73
same,glycan array binding signal (z-score),[10],-0.423
same,glycan array binding signal (z-score),[11],0.968
same,glycan array binding signal (z-score),[12],0.792
same,glycan array binding signal (z-score),[13],-0.328
same,glycan array binding signal (z-score),[14],0.115
same,glycan array binding signal (z-score),[15],2.64
same,glycan array binding signal (z-score),[16],-0.09
same,glycan array binding signal (z-score),[17],2.76
same,glycan array binding signal (z-score),[18],2.74
same,glycan array binding signal (z-score),[19],0.312
same,glycan array binding signal (z-score),Gal3S(b1-3)GlcNAc,-0.392
same,glycan array binding signal (z-score),Gal3S(b1-4)Glc,-0.304
same,glycan array binding signal (z-score),Gal4S(b1-4)GlcNAc,-0.354
same,glycan array binding signal (z-score),Gal6S(b1-4)Glc6S,-0.38
same,glycan array binding signal (z-score),[20],1.24
same,glycan array binding signal (z-score),GalNAc(b1-3)Gal,-0.938
same,glycan array binding signal (z-score),[21],-0.709
same,glycan array binding signal (z-score),GlcA(b1-3)Gal,0.662
same,glycan array binding signal (z-score),[22],5.84
same,glycan array binding signal (z-score),[23],-0.724
